This excerpt belongs to a sample that is enriched for hits.
nsP2pro primary: blocks chikungunya virus nsP2 protease peptide cleavage | Q8JUX6 | FRET peptide cleavage, nsP2pro, fluorescence 1 h | Potency, µM (highest dose often 24.9 µM), for inactives: at the highest dose activity change, negative = inhibition, hits mostly inhibitors | hit rate 1.1% among 31,000; note: nearly all actives have a fitted effect of over 60% in size
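Recombinant nsP2pro (150 nM) was preincubated with compound 15 min at room temperature in 10 mM Tris-HCl pH 8.0, 0.01% Tween 20. Peptide 2 FRET substrate (2.5 uM) was then added and fluorescence read after 1 h. Seven-point series, up to 25 uM.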
nsP2 cell sec: inhibits CHIKV nsP2 protease in cells; shares compounds with nsP2pro primary; cell-based CHIKV nsP2 protease reporter assay; Potency, µM (series often up to 51.1 µM), for the others: top-dose activity change, negative = inhibition, most hits filed as inhibitors; hit rate 10% among 450; AID 1964100; note: nearly all actives have a fitted effect of over 70% in size
CHIKV NSP2 FL: selectivity test for CHIKV nsP2 protease inhibitors: full-length NSP2 | shares compounds with nsP2pro primary | Potency, µM (titrated, usually from 50.7 µM), for the others: at the top dose activity change, negative = inhibition, hits mostly inhibitors | AID 1964101 | Full-length CHIKV NSP2 protease enzymatic counterscreen | hit rate 39% among 410; note: nearly all actives have a fitted effect of over 65% in size
Furin counterscr: inhibits human furin in a CHIKV nsP2 protease selectivity counterscreen. Recombinant human furin enzymatic counterscreen, fluorogenic substrate. hit rate 6% among 410. Potency, µM (highest dose often 50.6 µM), inactives show at the highest dose activity change, negative = inhibition, usual class: inhibitors. shares compounds with nsP2pro primary. AID 1964102
nsP2 NS23 pep: blocks CHIKV nsP2 protease cleavage of endogenous NS2/3 peptide; Purified CHIKV nsP2 protease, endogenous NS2/3 peptide cleavage; AID 1964103; Potency, µM (titrated, usually from 51 µM), inactives show at the highest dose activity change, negative = inhibition, most hits filed as inhibitors; hit rate 34% among 410; shares compounds with nsP2pro primary; note: nearly all actives have a fitted effect of over 55% in size
Papain counter: selectivity counter-screen for CHIKV nsP2 protease inhibitors: papain | purified papain protease activity, enzymatic inhibition | Potency, µM (doses to about 51 µM), for the others: at the highest dose activity change, negative = inhibition, most hits filed as inhibitors | shares compounds with nsP2pro primary | AID 1964104 | hit rate 5% among 410
Target sequence (P00784 whole entry, looked up): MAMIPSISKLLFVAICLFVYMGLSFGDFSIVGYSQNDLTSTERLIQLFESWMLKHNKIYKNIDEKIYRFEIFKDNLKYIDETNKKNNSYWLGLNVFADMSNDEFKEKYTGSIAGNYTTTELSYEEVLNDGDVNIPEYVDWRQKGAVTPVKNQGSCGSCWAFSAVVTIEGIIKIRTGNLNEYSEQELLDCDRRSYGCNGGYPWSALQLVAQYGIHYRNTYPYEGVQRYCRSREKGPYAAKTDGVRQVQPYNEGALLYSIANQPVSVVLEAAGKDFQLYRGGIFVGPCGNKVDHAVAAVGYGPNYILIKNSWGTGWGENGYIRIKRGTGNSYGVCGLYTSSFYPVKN
nsP2pro confirm: confirmation of CHIKV nsP2 protease inhibitors | shares compounds with nsP2pro primary | CHIKV nsP2 protease enzymatic activity, qHTS | Potency, µM (series often up to 25.5 µM), inactives show at the highest dose activity change, negative = inhibition, hits mostly inhibitors | hit rate 43% among 410 | AID 1964105; note: nearly all actives have a fitted effect of over 75% in size
HCV NS3 4A cs: HCV NS3/4A protease inhibition, counterscreen | shares compounds with nsP2pro primary | HCV NS3/4A protease biochemical counterscreen | Potency, µM (doses to about 50.9 µM), most hits filed as inhibitors | hit rate 20% among 410 | AID 1964106; note: nearly all actives have a fitted effect of over 55% in size
* = called active by the depositor; [ ] = dose if it differs, or a comment. Calls come from the whole dose curve. % is set by controls: 0 for no effect and ±100 for the full control effect; potency is the fitted concentration of half-maximal effect.

What do the screens show for `COc1ccc(N2C[C@]34C=C[C@H](O3)C(C(=O)O)C4C2=O)cc1` (stereo partly drawn)?
nsP2pro primary: 0%

How did C=C(CCC1=C(C)[C@H]2[C@H](CC3[C@@H]4CC=C5C[C@@H](O)C[C@@H](O)[C@]5(C)C4[C@H](O)C[C@@]32C)O1)CO[C@@H]1O[C@H](CO)[C@@H](O)[C@H](O)[C@H]1O (stereo partly drawn) do in these assays?
nsP2pro primary: -10%[10 µM]

What do the screens show for `CCc1nc2c(NS(=O)(=O)c3cccnc3)cccn2n1`?
nsP2pro primary: -7%

Results for Cc1cc(C)nc(NC(=S)N2CCN(c3ccc(F)c(F)c3)CC2)c1 ?
nsP2pro primary: 3%

Results for Fc1ccccc1N1CCN(c2ncc3c(n2)CCN(Cc2ccc(Br)s2)C3)CC1 ?
nsP2pro primary: 2%

What do the screens show for `O=C(O)c1cccc(CN2C(=O)/C(=C(\c3ccccc3)c3ccc(Cl)cc3)c3ccccc32)c1`?
nsP2pro primary: 218%

How did O=C(COc1ccccc1)N1C[C@@H]2C[C@H](C1)c1c(NS(=O)(=O)c3ccccc3)ccc(=O)n1C2 do in these assays?
nsP2pro primary: inconclusive; nsP2 cell sec: 4%; CHIKV NSP2 FL: 16µM*; Furin counterscr: -4%; nsP2 NS23 pep: inconclusive; Papain counter: -3%; nsP2pro confirm: inconclusive; HCV NS3 4A cs: inconclusive

Results for Cc1ccc([S+](=O)([O-])N2CCCCC23Cc2ccccc2NC3=O)cc1 (stereo not drawn) ?
nsP2pro primary: inactive

How did C=C1C(=O)O[C@@H]2[C@H]3O[C@]3(C)CC/C=C(\C)CC[C@@H]12 do in these assays?
nsP2pro primary: -5%

What do the screens show for `COc1ccc(OC)c(C(O)C(C)N)c1` (stereo not drawn)?
nsP2pro primary: 0%

How did Cc1ccc(CNc2ncnc3ccc(-c4ccc(C(=O)N(C)C)o4)cc23)o1 do in these assays?
nsP2pro primary: inactive

What do the screens show for `CCOc1cc(/C=C(\C#N)C(=O)Nc2ccc(OC)cc2)ccc1OCc1cc(=O)n2nc(CC)sc2n1`?
nsP2pro primary: -17%

Results for O=C(O)c1cc(-c2ccc(/C=C3\SC(=S)N(Cc4ccccc4)C3=O)o2)ccc1Cl ?
nsP2pro primary: inconclusive; nsP2 cell sec: 17%; CHIKV NSP2 FL: -13%; Furin counterscr: -12%; nsP2 NS23 pep: 233%; Papain counter: inconclusive; nsP2pro confirm: 14%; HCV NS3 4A cs: inactive

Results for Cc1ccc(OCCn2c(CCN[S+](=O)([O-])C3CCCCC3)nc3ccccc32)cc1 ?
nsP2pro primary: -8%

Results for COc1ccc(CN(Cc2ccccc2)C(=O)c2ccccc2O)cc1 ?
nsP2pro primary: -13%

How did COc1cc(O)c(C(CC(=O)N2CC(C)CC(C)C2)c2ccc3c(c2)OCCO3)c(OC)c1 (stereo not drawn) do in these assays?
nsP2pro primary: 2%

How did C=C1[C@@H]2CC[C@@]3(C)[C@H](c4ccoc4)OC(=O)C[C@]13O[C@H]1CC(=O)C(C)(C)[C@H](C(OC(C)=O)C(=O)OC)[C@]12C (stereo partly drawn) do in these assays?
nsP2pro primary: -18%[10 µM]

What do the screens show for `O=C1COc2ccc(N3CCCC3)nc2CN1Cc1ccc(C(F)(F)F)cc1`?
nsP2pro primary: 2%[39.2 µM]

How did C[C@@H]1O[C@@H](O[C@H]2[C@@H]3C=CO[C@@H](O[C@@H]4O[C@H](CO)[C@@H](O)[C@H](O)[C@H]4O)[C@@H]3[C@@]3(CO)O[C@@H]23)[C@H](O)[C@H](OC(=O)/C=C/c2ccc(O)c(O)c2)[C@H]1O do in these assays?
nsP2pro primary: inconclusive; nsP2 cell sec: 6%[17.6 µM]; CHIKV NSP2 FL: -6%[17.3 µM]; Furin counterscr: -7%[17.3 µM]; nsP2 NS23 pep: -17%[17.2 µM]; Papain counter: -11%[17.2 µM]; nsP2pro confirm: -14%[8.62 µM]; HCV NS3 4A cs: inactive

Results for O=C(c1n[nH]c2ccccc12)N1CC2CC(C1)[C@H]1CCCC(=O)N1C2 (stereo partly drawn) ?
nsP2pro primary: 1%

How did COCCCOc1ccnc(CS(=O)c2nc3ccccc3[nH]2)c1C (stereo not drawn) do in these assays?
nsP2pro primary: -19%

What do the screens show for `COc1ccc(NC(=O)N2C[C@@H]3C[C@H](C2)c2c(NC(=O)CSC)ccc(=O)n2C3)cc1`?
nsP2pro primary: -2%

How did CC(=O)OC1C(O)CC(O[C@@H]2O[C@H](CO)[C@@H](O)[C@H](O)[C@H]2O)C2CCC3C(=O)OC(c4ccoc4)CC3(C)C21 (stereo partly drawn) do in these assays?
nsP2pro primary: inconclusive; nsP2 cell sec: 4%[17.6 µM]; CHIKV NSP2 FL: 5%[17.3 µM]; Furin counterscr: 9%[17.3 µM]; nsP2 NS23 pep: -2%[17.2 µM]; Papain counter: -5%[17.2 µM]; nsP2pro confirm: -19%[8.62 µM]; HCV NS3 4A cs: inactive

Results for COc1cc(O)c(C(CC(=O)N2CCC(c3ccccc3)CC2)c2ccc(OC)c(OC)c2)c(OC)c1 (stereo not drawn) ?
nsP2pro primary: -1%[39.2 µM]

How did CN1CCC2=C(C1)C(c1ccccc1)c1ccccc12 (stereo not drawn) do in these assays?
nsP2pro primary: -7%

What do the screens show for `Cc1cc(NC(=O)Nc2nnc(-c3ccncc3)s2)ccc1Br`?
nsP2pro primary: -17%

Results for C(#Cc1cccc(CN2CCOCC2)c1)CCN1CCCCC1 ?
nsP2pro primary: 9.9µM*; nsP2 cell sec: 6%; CHIKV NSP2 FL: inconclusive; Furin counterscr: -12%; nsP2 NS23 pep: inconclusive; Papain counter: -10%; nsP2pro confirm: inconclusive; HCV NS3 4A cs: inactive

How did CN1c2cccnc2CN(Cc2ccc(C(F)(F)F)cc2)CC[C@H]1CO do in these assays?
nsP2pro primary: 6%[39.2 µM]
